Experimental data as given in PubChem BioAssay AID1159580 (chemical genetic matrix, 2015).
Hit rate of the full screen: of about 5,500 compounds, about 2,000 (36%) were called active. Another 18% or so got no clear call; they are omitted. Cut-off read from the data, not from the text of the source: active = normalized growth mostly below about 0.91 (no sharp cut-off); inconclusive = no clear call, values can overlap the other calls; inactive = mostly above about 0.92. Some of the results follow.

Test: chemical genetic growth profiling, strain panel (AID 1159580);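 note: tested at 20 µM; growth read once vehicle control cultures reached saturation at 30 °C; 1 = growth at the plate median or of vehicle wells; lower values mean less growth of the strain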
Conditions: growth OD
[1] = S. cerevisiae deletion strains, locus YAR019C, strain CDC15, active compounds read low
[2] = S. cerevisiae deletion strains, locus YBL105C, strain PKC1, active compounds read low
[3] = S. cerevisiae deletion strains, locus YBR135W, strain CKS1, active compounds read low
[4] = S. cerevisiae deletion strains, locus YBR136W, strain MEC1, active compounds read low
[5] = S. cerevisiae deletion strains, locus YBR160W, strain CDC28, active compounds read low
[6] = S. cerevisiae deletion strains, locus YDL017W, strain CDC7, active compounds read low
[7] = S. cerevisiae deletion strains, locus YDL028C, strain MPS1, active compounds read low
[8] = S. cerevisiae deletion strains, locus YDL101C, strain DUN1, active compounds read low
[9] = S. cerevisiae deletion strains, locus YDL108W, strain KIN28, active compounds read low
[10] = S. cerevisiae deletion strains, locus YDL132W, strain cdc53, active compounds read low
[11] = S. cerevisiae deletion strains, locus YDL214C, strain PRR2, active compounds read low
[12] = S. cerevisiae deletion strains, locus YDR052C, strain DBF4, active compounds read low
[13] = S. cerevisiae deletion strains, locus YDR054C, strain cdc34, active compounds read low
[14] = S. cerevisiae deletion strains, locus YDR226W, strain ADK1, active compounds read low
[15] = S. cerevisiae deletion strains, locus YDR477W, strain SNF1, active compounds read low
[16] = S. cerevisiae deletion strains, locus YER123W, strain YCK3, active compounds read low
[17] = S. cerevisiae deletion strains, locus YER133W, strain GLC7, active compounds read low
[18] = S. cerevisiae deletion strains, locus YFL009W, strain cdc4, active compounds read low
[19] = S. cerevisiae deletion strains, locus YFL029C, strain CAK1, active compounds read low
[20] = S. cerevisiae deletion strains, locus YFR003C, strain YPI1, active compounds read low
[21] = S. cerevisiae deletion strains, locus YFR019W, strain FAB1, active compounds read low
[22] = S. cerevisiae deletion strains, locus YFR028C, strain CDC14, active compounds read low
[23] = S. cerevisiae deletion strains, locus YGR040W, strain KSS1, active compounds read low
[24] = S. cerevisiae deletion strains, locus YGR052W, strain FMP48, active compounds read low
[25] = S. cerevisiae deletion strains, locus YGR092W, strain DBF2, active compounds read low
[26] = S. cerevisiae deletion strains, locus YHR030C, strain SLT2, active compounds read low
[27] = S. cerevisiae deletion strains, locus YHR079C, strain IRE1, active compounds read low
[28] = S. cerevisiae deletion strains, locus YHR082C, strain KSP1, active compounds read low
[29] = S. cerevisiae deletion strains, locus YHR205W, strain SCH9, active compounds read low
[30] = S. cerevisiae deletion strains, locus YIL147C, strain SLN1, active compounds read low
[31] = S. cerevisiae deletion strains, locus YJL095W, strain BCK1, active compounds read low
[32] = S. cerevisiae deletion strains, locus YJL157C, strain FAR1, active compounds read low
[33] = S. cerevisiae deletion strains, locus YJR016C, strain ILV3, active compounds read low
[34] = S. cerevisiae deletion strains, locus YJR066W, strain TOR1 (second series), active compounds read low
[35] = S. cerevisiae deletion strains, locus YJR066W, strain TOR1, active compounds read low
[36] = S. cerevisiae deletion strains, locus YKL048C, strain ELM1, active compounds read low
[37] = S. cerevisiae deletion strains, locus YKL067W, strain YNK1, active compounds read low
[38] = S. cerevisiae deletion strains, locus YKL101W, strain HSL1, active compounds read low
[39] = S. cerevisiae deletion strains, locus YKL193C, strain SDS22, active compounds read low
[40] = S. cerevisiae deletion strains, locus YKL203C, strain TOR2, active compounds read low
[41] = S. cerevisiae deletion strains, locus YLR113W, strain HOG1, active compounds read low
[42] = S. cerevisiae deletion strains, locus YLR133W, strain CKI1, active compounds read low
[43] = S. cerevisiae deletion strains, locus YLR403W, strain SFP1, active compounds read low
[44] = S. cerevisiae deletion strains, locus YML070W, strain DAK1, active compounds read low
[45] = S. cerevisiae deletion strains, locus YMR001C, strain CDC5, active compounds read low
[46] = S. cerevisiae deletion strains, locus YMR205C, strain PFK2 (second series), active compounds read low
[47] = S. cerevisiae deletion strains, locus YMR277W, strain FCP1, active compounds read low
[48] = S. cerevisiae deletion strains, locus YNL006W, strain LST8, active compounds read low
[49] = S. cerevisiae deletion strains, locus YNL020C, strain ARK1, active compounds read low
[50] = S. cerevisiae deletion strains, locus YNL161W, strain CBK1, active compounds read low
[51] = S. cerevisiae deletion strains, locus YNL183C, strain NPR1, active compounds read low
[52] = S. cerevisiae deletion strains, locus YNL207W, strain RIO2, active compounds read low
[53] = S. cerevisiae deletion strains, locus YNL222W, strain SSU72, active compounds read low
[54] = S. cerevisiae deletion strains, locus YNL307C, strain MCK1 (second series), active compounds read low
[55] = S. cerevisiae deletion strains, locus YOL078W, strain AVO1, active compounds read low
[56] = S. cerevisiae deletion strains, locus YOL136C, strain PFK27, active compounds read low
[57] = S. cerevisiae deletion strains, locus YOR061W, strain CKA2, active compounds read low
[58] = S. cerevisiae deletion strains, locus YOR119C, strain RIO1, active compounds read low
[59] = S. cerevisiae deletion strains, locus YOR231W, strain MKK1, active compounds read low
[60] = S. cerevisiae deletion strains, locus YOR329C, strain SCD5, active compounds read low
[61] = S. cerevisiae deletion strains, locus YPL031C, strain PHO85, active compounds read low
[62] = S. cerevisiae deletion strains, locus YPL153C, strain RAD53, active compounds read low
[63] = S. cerevisiae deletion strains, locus YPL204W, strain HRR25, active compounds read low
[64] = S. cerevisiae deletion strains, locus YPL209C, strain IPL1, active compounds read low
[65] = S. cerevisiae deletion strains, locus YPL256C, strain CLN2, active compounds read low
[66] = S. cerevisiae deletion strains, locus YPR025C, strain CCL1, active compounds read low
[67] = S. cerevisiae deletion strains, locus YPR106W, strain ISR1, active compounds read low
[68] = S. cerevisiae deletion strains, strain TSCII, active compounds read low
[69] = S. cerevisiae deletion strains, locus YAL013W, strain DEP1, active compounds read low
[70] = S. cerevisiae deletion strains, locus YBR229C, strain ROT2, active compounds read low
[71] = S. cerevisiae deletion strains, locus YDR150W, strain NUM1, active compounds read low
[72] = S. cerevisiae deletion strains, locus YEL061C, strain CIN8, active compounds read low
[73] = S. cerevisiae deletion strains, locus YGR078C, strain PAC10, active compounds read low
[74] = S. cerevisiae deletion strains, locus YHR087W, strain rtc3, active compounds read low
[75] = S. cerevisiae deletion strains, locus YJR043C, strain POL32, active compounds read low
[76] = S. cerevisiae deletion strains, locus YJR075W, strain HOC1, active compounds read low
[77] = S. cerevisiae deletion strains, locus YKL190W, strain CNB1, active compounds read low
[78] = S. cerevisiae deletion strains, locus YLR039C, strain RIC1, active compounds read low
[79] = S. cerevisiae deletion strains, locus YLR058C, strain SHM2 (second series), active compounds read low
[80] = S. cerevisiae deletion strains, locus YLR085C, strain ARP6, active compounds read low
[81] = S. cerevisiae deletion strains, locus YLR262C, strain YPT6, active compounds read low
[82] = S. cerevisiae deletion strains, locus YML094W, strain GIM5, active compounds read low
[83] = S. cerevisiae deletion strains, locus YMR219W, strain ESC1, active compounds read low
[84] = S. cerevisiae deletion strains, locus YMR263W, strain SAP30, active compounds read low
[85] = S. cerevisiae deletion strains, locus YNL153C, strain GIM3, active compounds read low
[86] = S. cerevisiae deletion strains, locus YNL298W, strain CLA4 (second series), active compounds read low
[87] = S. cerevisiae deletion strains, locus YNL322C, strain KRE1, active compounds read low
[88] = S. cerevisiae deletion strains, locus YNR030W, strain Alg12, active compounds read low
[89] = S. cerevisiae deletion strains, locus YPL055C, strain LGE1, active compounds read low
[90] = S. cerevisiae deletion strains, locus YPL241C, strain CIN2, active compounds read low
[91] = S. cerevisiae deletion strains, locus YPR135W, strain CTF4, active compounds read low
[92] = S. cerevisiae strains, strain wild type, active compounds read low

Measured: normalized growth

Nc1cc(-c2ccc(OC(F)(F)F)cc2)nn1-c1ccc(Cl)c(Cl)c1
active: [11] 0.565 | [15] 0.487 | [16] 0.249 | [17] 0.577 | [21] 0.574 | [23] 0.488 | [24] 0.446 | [25] 0.388 | [26] 0.317 | [27] 0.448 | [28] 0.521 | [31] 0.254 | [32] 0.706 | [34] 0.589 | [36] 0.752 | [37] 0.597 | [38] 0.268 | [40] 0.454 | [41] 0.317 | [42] 0.644 | [44] 0.439 | [46] 0.605 | [49] 0.53 | [51] 0.378 | [54] 0.335 | [56] 0.672 | [57] 0.355 | [58] 0.528 | [59] 0.349 | [61] 0.29 | [62] 0.193 | [63] 0.285 | [65] 0.604 | [67] 0.643
inactive: [1] 0.979 | [2] 1.01 | [3] 0.981 | [4] 1.02 | [5] 0.983 | [6] 0.994 | [7] 1.01 | [8] 1 | [9] 1.01 | [10] 0.971 | [12] 0.985 | [13] 0.904 | [14] 0.983 | [18] 1.01 | [19] 0.969 | [20] 1 | [22] 1 | [29] 0.635 | [30] 1 | [33] 1 | [35] 0.669 | [39] 0.982 | [43] 0.676 | [45] 0.999 | [47] 0.993 | [48] 1 | [50] 0.992 | [52] 0.989 | [53] 0.99 | [55] 1 | [60] 1.01 | [64] 0.966 | [66] 0.975 | [68] 1.01

Cc1ccc(-n2nc(-c3ccc(OC(F)(F)F)cc3)cc2NC(=O)Nc2ccc(OC(F)(F)F)cc2)cc1C
inactive: [69] 1 | [70] 1.02 | [8] 1.01 | [71] 1.02 | [72] 1.01 | [73] 1.04 | [26] 1.09 | [74] 1.01 | [75] 1.02 | [76] 1.03 | [77] 1.02 | [78] 1.08 | [79] 1.02 | [80] 1.17 | [81] 1.05 | [82] 1.02 | [83] 1.02 | [84] 1.05 | [85] 0.996 | [86] 1.05 | [87] 1 | [88] 1.01 | [89] 1.06 | [90] 1.08 | [91] 0.996 | [92] 1.02

CCOC(=O)NC(=S)NC12CC3CC(CC(C3)C1)C2
inactive: [1] 0.978 | [2] 0.983 | [3] 0.977 | [4] 0.962 | [5] 0.984 | [6] 0.982 | [7] 0.978 | [8] 0.979 | [9] 0.957 | [10] 0.971 | [11] 0.875 | [12] 0.993 | [13] 0.967 | [14] 0.975 | [15] 0.894 | [16] 0.827 | [17] 0.86 | [18] 0.972 | [19] 0.974 | [20] 0.981 | [21] 0.955 | [22] 0.97 | [23] 0.872 | [24] 0.947 | [25] 0.787 | [26] 0.897 | [27] 0.915 | [28] 0.946 | [29] 0.965 | [30] 0.981 | [31] 0.964 | S. cerevisiae deletion strains, locus YJL128C, strain PBS2, active compounds read low 0.953 | [32] 0.865 | [33] 0.985 | [34] 0.789 | [35] 0.903 | [36] 0.968 | [37] 0.896 | [38] 0.923 | [39] 0.982 | [40] 0.958 | [41] 0.926 | [42] 0.934 | [43] 0.851 | [44] 0.878 | [45] 0.973 | [46] 0.917 | [47] 0.977 | [48] 0.971 | [49] 0.901 | [50] 0.987 | [51] 0.939 | [52] 0.97 | [53] 0.982 | [54] 0.881 | [55] 0.972 | [56] 0.898 | [57] 0.845 | [58] 0.934 | [59] 0.926 | [60] 0.984 | [61] 0.87 | [62] 0.863 | [63] 0.876 | [64] 0.981 | [65] 1 | [66] 0.982 | [67] 0.992 | S. cerevisiae deletion strains, locus YPR111W, strain DBF20, active compounds read low 0.996 | S. cerevisiae deletion strains, strain NNK1, active compounds read low 0.988 | [68] 0.971

CCOC(=O)c1cc(-c2ccc(N)cc2)oc1C
active: S. cerevisiae deletion strains, locus YCL061C, strain MRC1, active compounds read low 0.891 | [72] 0.59 | [26] 0.351 | [77] 0.869 | [78] 0.414 | [80] 0.458 | [81] 0.385 | [82] 0.806 | S. cerevisiae deletion strains, locus YMR307W, strain GAS1, active compounds read low 0.548 | [85] 0.66 | [86] 0.783 | [88] 0.885 | [89] 0.749 | [90] 0.483 | [91] 0.611
inactive: [69] 0.943 | [70] 0.95 | [8] 0.927 | S. cerevisiae deletion strains, locus YDL134C, strain PPH21, active compounds read low 0.939 | [71] 0.822 | [73] 0.942 | S. cerevisiae deletion strains, locus YGR229C, strain SMI1, active compounds read low 0.964 | [74] 0.96 | [75] 0.952 | [76] 0.963 | [79] 0.961 | [83] 0.959 | [84] 0.889 | [87] 0.973 | [92] 0.923
